# HT1080NT lethal = qHTS for induction of synthetic lethality in tumor cells producing 2HG: qHTS for the HT-1080-NT fibrosarcoma cell line; HT-1080-NT fibrosarcoma viability, CellTiter-Glo ATP luminescence, 48 h; Potency, µM (doses to about 46.1 µM), without a hit: at the top dose activity, negative = less viability, hits mostly cytotoxic; 360,000 tested, 1.6% active;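 further: NT is the 2HG producing partner of a matched IDH1 knockdown line; potency means the concentration at half of the fitted maximal effect; 0% = DMSO-treated cells and -100% = media-only wells without cells; nearly all actives have a fitted effect of over 55% in size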
#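 Viability by CellTiter-Glo luminescence after 48 h compound exposure at 37C of HT-1080-NT cells (750/well, RPMI, 5% FBS). % activity scaled between DMSO wells and medium-only wells, then curve-fitted and categorized by curve class.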
# DT40 TDP1 no CPT = qHTS for Inhibitors of human tyrosyl-DNA phosphodiesterase 1 (TDP1): qHTS in cells in absence of CPT; Potency, µM (highest dose often 46.2 µM), for inactives: at the top dose activity change, negative = growth inhibition, most hits filed as inhibitors; DT40 Tdp1-/- hTDP1 cells, no CPT, ATP luminescence, 48 h; 420,000 tested, 15% active; further: potency means the concentration at half of the fitted maximal effect; nearly all actives have a fitted effect of over 55% in size
#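 DT40 Tdp1-/-;hTDP1 cells, no CPT (DMSO vehicle only), 400 cells/well; compounds pin-transferred; ≥48 hr, 37 °C; CellTiter-Glo 30 min RT dark, luminescence read.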
# HT1080 IDH1KD tx = qHTS for induction of synthetic lethality in tumor cells producing 2HG: qHTS for the HT-1080-IDH1KD cell line; Potency, µM (series often up to 46.1 µM), without a hit: at the highest dose activity, negative = toxicity, most hits filed as cytotoxic; 360,000 tested, 2% active; HT-1080 IDH1 knockdown viability, ATP luminescence, 48 h;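 further: potency means the concentration at half of the fitted maximal effect; 0% = DMSO wells and -100% = cell-free medium wells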
#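 CellTiter-Glo luminescence after 48 h compound exposure at 37 degrees C of IDH1-knockdown HT-1080 cells in 5% FBS RPMI. %Activity scaled between DMSO wells and cell-free media wells, with curves fitted and assigned curve classes.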
# DT40 TDP1 CPT = qHTS for Inhibitors of human tyrosyl-DNA phosphodiesterase 1 (TDP1): qHTS in cells in presence of CPT | chicken DT40 Tdp1-/-;hTDP1 cells + 20 nM CPT, ATP luminescence, 48 h | Potency, µM (series often up to 46.2 µM), without a hit: top-dose activity change, negative = growth inhibition, usual class: inhibitors | 420,000 tested, 12% active | AID 686979, 2013; further: potency means the concentration at half of the fitted maximal effect; nearly all actives have a fitted effect of over 55% in size
#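 Cell growth measured by CellTiter-Glo luminescence after a minimum 48 h, 37 C compound exposure with 20 nM CPT in Tdp1-knockout DT40 cells stably expressing hTDP1, seeded 400/well; qHTS titration format.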
# IL-1B inflam inh = qHTS for Inhibitors of Inflammasome Signaling: IL-1-beta AlphaLISA Primary Screen; activity change, % at 57.5 µM; 360,000 tested, 4.7% active; THP-1 LPS/ATP IL-1B secretion, AlphaLISA, 16 h; stronger effect = lower value; in the data active means activity change below about -50%; inconclusive means mostly about -30% to -49%
#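 Secreted IL-1B measured by AlphaLISA bead assay after 16 h compound exposure of THP-1 cells; compounds (final up to 57.5 uM) added 1 h before LPS (250 ng/mL) and ATP (1.25 mM) stimulation; lower signal means less secretion.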
# ALOX12 inh = Primary qHTS assay for inhibitors of human arachidonate 12S-lipoxygenase (ALOX12): Round 2; purified 12hLO, xylenol orange hydroperoxide absorbance; 580,000 tested, 1.1% active; Potency, µM (doses to about 108 µM), inactives show at the highest dose activity change, negative = inhibition, most hits filed as inhibitors; Polyunsaturated fatty acid lipoxygenase ALOX12 (Homo sapiens), P18054; further: potency means the concentration at half of the fitted maximal effect
# Target sequence (P18054 whole entry, looked up): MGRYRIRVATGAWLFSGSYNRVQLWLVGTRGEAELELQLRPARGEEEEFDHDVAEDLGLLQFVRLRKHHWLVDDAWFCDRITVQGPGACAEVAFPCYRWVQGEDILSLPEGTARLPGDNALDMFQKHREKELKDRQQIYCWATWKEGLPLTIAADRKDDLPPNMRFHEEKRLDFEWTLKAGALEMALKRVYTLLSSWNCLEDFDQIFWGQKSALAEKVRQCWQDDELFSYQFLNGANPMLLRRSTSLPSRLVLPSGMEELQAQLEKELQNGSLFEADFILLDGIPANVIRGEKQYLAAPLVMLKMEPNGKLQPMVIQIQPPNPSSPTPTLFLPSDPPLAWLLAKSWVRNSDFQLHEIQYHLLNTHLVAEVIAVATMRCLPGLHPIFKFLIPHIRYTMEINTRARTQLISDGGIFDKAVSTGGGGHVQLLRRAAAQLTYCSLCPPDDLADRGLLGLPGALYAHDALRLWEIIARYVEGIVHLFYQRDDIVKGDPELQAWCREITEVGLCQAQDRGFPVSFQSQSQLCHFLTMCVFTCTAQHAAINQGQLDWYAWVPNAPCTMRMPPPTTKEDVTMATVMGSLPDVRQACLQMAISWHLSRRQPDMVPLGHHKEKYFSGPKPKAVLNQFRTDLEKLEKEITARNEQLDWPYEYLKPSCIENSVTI
#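 Purified human 12hLO (150 nM final) in 25 mM Hepes, 0.01% Triton X-100, pH 7.0 was preincubated 15 min at room temperature with compound. Then 40 uM arachidonic acid was added, 30 min. Hydroperoxide was read by Fe-XO absorbance ratio 573/405 nm.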
# * hit, by the source's call; ? = inconclusive; / = no result given. The sample as a whole holds a higher share of hits than the screen did. Unless noted, the call rests on the fitted dose curve; in most records, active means well fitted curve in the direction sought with a large enough effect; inconclusive means small, poorly fitted or top-dose-only effect, or another doubt; inactive means no such curve, though single readings can be large; an effect the other way counts as inactive or inconclusive. Unless noted, on the % scale 0 is the no-effect control and ±100 the full control effect.
SMILES,HT1080NT lethal,DT40 TDP1 no CPT,HT1080 IDH1KD tx,DT40 TDP1 CPT,IL-1B inflam inh,ALOX12 inh
Oc1ccc(N=Nc2ccc3c(c2)OCCO3)c2ncccc12,?,2.1µM*,3.7µM*,2.9µM*,115,0%
Cc1ccc2nc(N(CCCN(C)C)C(=O)c3ccco3)sc2c1,-6%,?,-16%,?,-11,?
Cc1cc2cc(CN(C(=O)C3CC3)C3CCCC3)c3nnnn3c2cc1C,-6%,21µM*,-3%,?,-19,0%
Cc1ccccc1OCC(O)Cn1c(=N)n(Cc2ccccc2)c2ccccc21 (stereo unspecified),15µM*,5.2µM*,16µM*,4.1µM*,-106*,?
S=C(NCc1cccs1)Nc1cccc2ccccc12,1%,-18%,-9%,6%,?,?
COc1ccc(C(=O)CCC(=O)N2CCN(c3cc(C)ccc3C)CC2)cc1,-6%,?,-14%,16µM*,?,-6%
COc1ccc2c(c1)CCc1c(C(=O)Nc3c(C)nn(Cc4ccc(Cl)cc4)c3C)noc1-2,/,21µM*,/,21µM*,/,?
CCn1c(SCc2cccc(Br)c2)nnc1-c1nonc1NC(C)=O,/,23µM*,/,18µM*,/,-24%
CN(C)C(=O)CCc1ccc2c3c([nH]c2c1)[C@]1(CCc2ccccc2)[C@@H](C(=O)N2CCCCC2)C[C@H](CC(=O)NCCCn2ccnc2)C(=O)N1CC3,3%,11%,11%,-8%,-9,3%
COc1cccc(CNC(=O)C2CCN(c3nnc(-n4c(C)ccc4C)s3)CC2)c1OC,/,-63%,/,?,/,3%
COc1cccc(CCC(=O)NCCC2CCN(C(=O)Nc3cccc(F)c3)CC2)c1,/,/,/,/,/,63%
CCN(CC)c1nc2cc(OC)ccc2cc1C#N,4%,16µM*,-5%,21µM*,1,?
CN(Cc1cccs1)C(=O)c1cc2ccccc2oc1=O,/,/,/,/,/,4%
O=c1c2ccccc2ncn1-c1ccc(Cl)cc1[N+](=O)[O-],6%,?,2%,?,-2,0%
O=C(Nc1ccc(OC(F)F)c(Cl)c1)Nc1ccc2c(c1)OCO2,-24%,16µM*,?,?,-79*,1%
CNC(=O)c1ccccc1NC(=O)CC1CCCC1,/,/,/,/,/,-6%
Cc1cc(C)cc(NC(=O)[C@H]2CCC[C@H]2NC(=O)c2cnc(C)cn2)c1,/,/,/,/,/,2%
CS(=O)(=O)N1CCCC1c1noc(CCC(=O)NC2CCS(=O)(=O)C2)n1 (stereo unspecified),/,/,/,/,/,45%
CNS(=O)(=O)c1ccc(Oc2ccc(S(=O)(=O)NC)cc2)cc1,-12%,?,-11%,15µM*,-7,156%
c1ccc(OCCCCN2CCC(c3nc4ccccc4s3)CC2)cc1,/,/,/,/,/,0.89µM*
COc1ccccc1/C=C/C=C1\Oc2c(ccc(O)c2CN(C)C)C1=O,-10%,?,-17%,?,-11,?
O=C(Cn1ccc2cc(S(=O)(=O)N3CCCCCC3)ccc21)NCCc1ccc(Cl)cc1,/,18µM*,/,16µM*,/,-21%
CC[n+]1c(/C=C/Nc2ccccc2)oc2ccccc21,-24%,15µM*,?,15µM*,-27,?
c1cncc(-c2nnc(-c3cccnc3)nn2)c1,?,5.2µM*,?,2.9µM*,20,?
Cc1ccc(-c2csc(NC(=O)C[n+]3cc(-c4ccc(C)cc4)n4c3CCC4)n2)cc1,?,9.2µM*,16µM*,5.8µM*,-94*,0%
